Inconclusive results are not listed. The source made the active and inactive calls. Unless noted, calls follow the shape of the dose curve; as a rule, active = well fitted curve in the direction sought with a large enough effect in the repeat runs; inconclusive = weak or mixed curves; inactive = no such curve, though single readings can be large; an effect the other way counts as inactive or inconclusive.
Key:
[1] = target: Estrogen receptor (Homo sapiens) (UniProt P03372); experiment: qHTS assay to identify small molecule agonists of the estrogen receptor alpha (ER-alpha) signaling pathway in the presence of an antagonist (AID 1259383; calls by dose curve; also: top concentration of the series differs between compounds; nearly all actives have a fitted effect of over 15% in size)
Sequence of Estrogen receptor (Homo sapiens) (P03372 whole entry, looked up): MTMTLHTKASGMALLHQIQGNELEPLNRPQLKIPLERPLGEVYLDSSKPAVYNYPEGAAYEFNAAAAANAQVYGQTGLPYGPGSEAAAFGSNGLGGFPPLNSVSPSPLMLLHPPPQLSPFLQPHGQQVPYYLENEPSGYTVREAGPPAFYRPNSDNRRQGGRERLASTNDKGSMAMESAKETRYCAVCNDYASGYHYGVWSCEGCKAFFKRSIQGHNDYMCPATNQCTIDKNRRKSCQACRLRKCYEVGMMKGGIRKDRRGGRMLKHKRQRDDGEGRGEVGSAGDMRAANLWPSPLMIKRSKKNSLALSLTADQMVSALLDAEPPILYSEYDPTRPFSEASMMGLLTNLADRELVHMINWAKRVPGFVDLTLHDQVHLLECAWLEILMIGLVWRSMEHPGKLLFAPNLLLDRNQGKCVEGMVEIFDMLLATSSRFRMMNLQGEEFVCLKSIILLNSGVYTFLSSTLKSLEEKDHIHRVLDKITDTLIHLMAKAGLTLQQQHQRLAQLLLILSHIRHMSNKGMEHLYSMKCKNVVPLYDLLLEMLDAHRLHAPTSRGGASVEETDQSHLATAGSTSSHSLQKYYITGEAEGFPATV
Procedure, shortened: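 Stably transfected VM7Luc4E2 reporter cells, kept 5 days in charcoal-stripped serum, received ICI-182,780 at 10.0nM final before compound addition. Following 22hr incubation at 37C and 5% CO2, luciferase signal was read by luminescence.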

[2] = qHTS assay to identify small molecule agonists or antagonists of the thyroid stimulating hormone receptor (TSHR) signaling pathway - wild type cell line counter screen (AID 1259384; calls by dose curve)
Procedure, shortened: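 Wild-type Hek293 cells, 800/well, 18 h at 37C, then compound with Ro20-1724 for 30 min RT. cAMP by HTRF (cAMP-d2/anti-cAMP cryptate), 1 h RT, fluorescence read. 15 concentrations, triplicates.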

[3] = qHTS assay to identify small molecule agonists of the estrogen receptor alpha (ER-alpha) signaling pathway in the presence of an antagonist - cell viability counter screen (AID 1259386);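 also: series mostly up to about 92 µM; cells exposed to compounds for 22 h at 37 °C before the viability read; nearly all actives have a fitted effect of over 30% in size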
Procedure, shortened: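 Viability counter screen using VM7Luc4E2 (full-length ER-alpha, four ERE-luciferase). The cells were treated with compounds alongside ICI-182,780 10.0nM for 22hr, and live-cell protease fluorescence was quantified with CellTiter-Fluor.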

[4] = target: Progesterone receptor (Homo sapiens) (UniProt P06401); experiment: qHTS assay to identify small molecule agonists of the progesterone receptor (PR) signaling pathway (AID 1346784; calls by dose curve; also: nearly all actives have a fitted effect of over 30% in size)
Sequence of Progesterone receptor (Homo sapiens) (P06401 whole entry, looked up): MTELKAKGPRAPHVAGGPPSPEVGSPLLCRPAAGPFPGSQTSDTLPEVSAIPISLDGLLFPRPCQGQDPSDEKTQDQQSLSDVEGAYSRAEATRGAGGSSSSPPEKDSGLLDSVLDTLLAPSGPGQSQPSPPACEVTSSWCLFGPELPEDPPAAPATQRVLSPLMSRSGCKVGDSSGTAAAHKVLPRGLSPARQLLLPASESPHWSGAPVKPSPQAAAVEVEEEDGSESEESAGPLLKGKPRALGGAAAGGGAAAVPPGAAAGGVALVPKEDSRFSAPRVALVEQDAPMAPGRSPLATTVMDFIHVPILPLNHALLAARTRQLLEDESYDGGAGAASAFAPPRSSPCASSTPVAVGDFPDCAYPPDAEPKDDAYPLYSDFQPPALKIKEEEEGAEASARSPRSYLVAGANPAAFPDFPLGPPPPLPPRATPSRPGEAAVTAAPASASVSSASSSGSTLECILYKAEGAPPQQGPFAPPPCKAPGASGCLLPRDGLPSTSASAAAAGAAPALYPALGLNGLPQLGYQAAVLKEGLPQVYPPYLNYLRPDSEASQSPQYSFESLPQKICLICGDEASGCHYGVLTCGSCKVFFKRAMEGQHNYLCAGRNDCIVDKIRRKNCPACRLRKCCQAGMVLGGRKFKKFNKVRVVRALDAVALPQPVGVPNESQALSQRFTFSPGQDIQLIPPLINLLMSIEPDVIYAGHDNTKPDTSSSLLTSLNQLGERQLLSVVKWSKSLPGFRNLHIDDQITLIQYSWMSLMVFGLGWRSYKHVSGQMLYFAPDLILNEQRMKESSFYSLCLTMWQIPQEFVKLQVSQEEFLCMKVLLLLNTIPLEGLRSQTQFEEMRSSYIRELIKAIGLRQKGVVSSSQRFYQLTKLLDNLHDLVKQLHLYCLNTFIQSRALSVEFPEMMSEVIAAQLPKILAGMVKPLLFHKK
Procedure, shortened: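 PR-UAS-bla HEK 293T cells carrying a UAS-driven beta-lactamase reporter were seeded in medium with 2% charcoal-stripped FBS, preincubated 6 hr at 37C, then exposed to compounds in DMSO for 16 hr; agonism was read by LiveBLAzer B/G FRET fluorescence.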

[5] = target: Progesterone receptor (Homo sapiens) (UniProt P06401); experiment: qHTS assay to identify small molecule antagonists of the progesterone receptor (PR) signaling pathway (AID 1346795; active = well fitted inhibition curve with a large enough effect in the signal ratio in the repeat runs, not every such curve was filed as active; the % refers to the signal ratio)
Procedure, shortened: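 PR-UAS-bla HEK293T cells carrying a UAS-driven beta-lactamase reporter were plated in medium with 2% charcoal-stripped FBS and rested 6 hr at 37C. Compounds were added with 1 nM R5020 (final) for 16 hr, then FRET substrate loaded 2 hr at room temperature.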

[6] = qHTS assay to identify small molecule antagonists of the progesterone receptor (PR) signaling pathway - cell viability counter screen (AID 1346798); also: series mostly up to about 92 µM; nearly all actives have a fitted effect of over 50% in size
Procedure, shortened: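 PR-UAS-bla HEK293T cells in medium with 2% charcoal-stripped FBS were treated with compounds plus R5020 for 16 hr at 37C. Cell viability was then read by CellTiter-Glo luminescence after 30 min at room temperature in the same wells.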

[7] = qHTS assay to identify small molecule antagonists of the TGF-beta/Smad signaling pathway - cell viability counter screen (AID 1346824); also: nearly all actives have a fitted effect of over 50% in size
Procedure, shortened: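 SBE-bla HEK 293T cells, incubated overnight, then compound plus 0.25 ng/mL TGF-beta1 (stock added) for 5 hr at 37 C. Viability was read in the same wells by CellTiter-Glo luminescence after 30 min at room temperature.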

[8] = qHTS assay to identify small molecule agonists of the TGF-beta/Smad signaling pathway - cell viability counter screen (AID 1346829); also: top concentration of the series differs between compounds; nearly all actives have a fitted effect of over 45% in size
Procedure, shortened: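 Same-well cytotoxicity: CellTiter-Glo added after the 2 hr room-temperature beta-lactamase substrate step, luminescence measured 30 min later; cells had 5 hr of compound at 37 C.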

[9] = qHTS assay to identify small molecule agonists of the TGF-beta/Smad signaling pathway (AID 1346859; active = well fitted activation curve with a large enough effect in the signal ratio in the repeat runs, not every such curve was filed as active; the % refers to the signal ratio; also: series mostly up to about 77 µM)
Procedure, shortened: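 HEK 293T cells stably carrying a beta-lactamase reporter driven by the Smad binding element were seeded overnight, exposed to DMSO-dissolved compounds for 5 hr at 37 C, 5% CO2, then loaded with FRET substrate for 2 hr at room temperature.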

[10] = target: Thyrotropin-releasing hormone receptor (Homo sapiens) (UniProt P34981); experiment: qHTS assay to identify small molecule antagonists of the thyrotropin-releasing hormone receptor (TRHR) signaling pathway (AID 1346877; active = well fitted inhibition curve with a large enough effect in the repeat runs, not every such curve was filed as active; also: series mostly up to about 51 µM)
Sequence of Thyrotropin-releasing hormone receptor (Homo sapiens) (P34981 whole entry, looked up): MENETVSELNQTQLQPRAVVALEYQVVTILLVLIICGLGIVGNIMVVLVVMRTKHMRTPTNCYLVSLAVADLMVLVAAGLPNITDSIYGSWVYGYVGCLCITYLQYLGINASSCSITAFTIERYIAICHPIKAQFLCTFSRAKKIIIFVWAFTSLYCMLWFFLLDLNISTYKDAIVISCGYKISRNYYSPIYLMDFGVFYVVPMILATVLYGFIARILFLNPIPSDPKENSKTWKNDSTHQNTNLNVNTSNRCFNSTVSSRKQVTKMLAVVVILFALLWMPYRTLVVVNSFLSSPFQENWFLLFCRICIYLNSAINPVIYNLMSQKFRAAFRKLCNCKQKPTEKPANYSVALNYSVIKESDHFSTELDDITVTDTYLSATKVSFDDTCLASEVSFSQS
Procedure, shortened: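 Following an 18 h incubation at 37 °C and a 2 h calcium dye load, TRHR-HEK293 cells were exposed to compound (5 min, room temperature) and challenged with TRH, 1 nM final.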

[11] = target: Thyrotropin-releasing hormone receptor (Homo sapiens) (UniProt P34981); experiment: qHTS assay to identify small molecule agonists of the thyrotropin-releasing hormone receptor (TRHR) signaling pathway (AID 1346891; calls by dose curve; also: series mostly up to about 58 µM)
Procedure, shortened: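 TRHR-expressing HEK293 cells were plated 18 h at 37 °C/5% CO2, loaded with calcium dye 2 h at 37 °C, then given compound in DMSO; fluorescence was read kinetically for 3 min at 1 s intervals.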

[12] = Human pregnane X receptor (PXR) small molecule agonists, qHTS cell viability counter screen (AID 1346977); also: nearly all actives have a fitted effect of over 50% in size
Procedure, shortened: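 PXR-Luc HepG2 cells in medium with 5% charcoal-stripped FBS were pre-incubated 5hr, then exposed to compounds for 24hr at 37C. Viability was read in the same wells by CellTiter-Fluor fluorescence, reagent added after 23hr with a 1hr incubation.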

[13] = Caspase-3/7 induction in HepG2 cells by small molecules, qHTS assay (AID 1346978); also: nearly all actives have a fitted effect of over 15% in size
Procedure, shortened: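 Wild-type HepG2 cells, 2,000/well, settled 5 hr at 37 C and 5% CO2, then compound-treated for 17 hr; caspase-3/7 activity read by luminescent Caspase-Glo 3/7 after 30 min at room temperature.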

[14] = Caspase-3/7 induction in CHO-K1 cells by small molecules, qHTS cell viability counter screen (AID 1346979); also: nearly all actives have a fitted effect of over 35% in size; also: potency is read from the fitted curve at half-maximal effect
Procedure, shortened: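 Wild-type CHO-K1 cells were seeded at 1,500 per well, rested 5hr at 37 C, then exposed to compounds in DMSO. After 16hr, CellTiter-Fluor reagent was added and fluorescence read 1hr later as the viability measure.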

[15] = Caspase-3/7 induction in CHO-K1 cells by small molecules, qHTS assay (AID 1346980); also: nearly all actives have a fitted effect of over 15% in size
Procedure, shortened: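 Wild-type CHO-K1 cells exposed to compounds for 17hr at 37 C, 5% CO2. Caspase-3/7 activity then measured by Caspase-Glo 3/7 luminescence after 30min at room temperature.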

[16] = Caspase-3/7 induction in HepG2 cells by small molecules, qHTS cell viability counter screen (AID 1346981); also: series mostly up to about 92 µM; nearly all actives have a fitted effect of over 30% in size
Procedure, shortened: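 Viability determined by CellTiter-Fluor fluorescence in HepG2 wells also used for the luminescent Caspase-Glo 3/7 read. Compounds were present for 16 hr at 37 C, 5% CO2 before reagent addition.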

[17] = target: Nuclear receptor subfamily 1 group I member 2 (Homo sapiens) (UniProt O75469); experiment: Human pregnane X receptor (PXR) small molecule agonists, qHTS assay (AID 1346982); also: nearly all actives have a fitted effect of over 35% in size; also: potency is read from the fitted curve at half-maximal effect
Sequence of Nuclear receptor subfamily 1 group I member 2 (Homo sapiens) (O75469 whole entry, looked up): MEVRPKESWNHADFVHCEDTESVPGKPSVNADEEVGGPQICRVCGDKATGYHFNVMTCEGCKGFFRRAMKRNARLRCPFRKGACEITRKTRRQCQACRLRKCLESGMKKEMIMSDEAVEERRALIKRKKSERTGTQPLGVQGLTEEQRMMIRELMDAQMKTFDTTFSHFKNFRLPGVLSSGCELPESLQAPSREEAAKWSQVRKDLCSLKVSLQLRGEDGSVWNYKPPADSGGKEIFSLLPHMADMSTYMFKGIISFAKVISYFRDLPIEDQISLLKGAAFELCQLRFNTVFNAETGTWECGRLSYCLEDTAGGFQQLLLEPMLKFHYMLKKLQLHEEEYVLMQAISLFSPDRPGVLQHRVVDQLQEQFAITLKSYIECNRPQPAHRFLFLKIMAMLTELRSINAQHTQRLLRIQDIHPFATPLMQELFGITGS
Procedure, shortened: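 Compound-induced hPXR transactivation of a CYP3A4 luciferase reporter was scored in HepG2 PXR-Luc cells over 24 hr at 37 C, 5% CO2, by luminescence.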

[18] = qHTS assay to identify small molecule agonists of the progesterone receptor (PR) signaling pathway - cell viability counter screen (AID 1346799; calls by dose curve; also: nearly all actives have a fitted effect of over 45% in size)
Procedure, shortened: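 PR-UAS-bla HEK293T cells, 3,000 per well in medium with 2% charcoal-stripped FBS, were preincubated 6 hr at 37C, then exposed to compounds for 16 hr; viability was read as CellTiter-Glo luminescence after 30 min at room temperature.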

[19] = target: Thyrotropin receptor (Homo sapiens) (UniProt P16473); experiment: qHTS assay to identify small molecule antagonists of the thyroid stimulating hormone receptor (TSHR) signaling pathway (AID 1259385; calls by dose curve; also: nearly all actives have a fitted effect of over 20% in size)
Sequence of Thyrotropin receptor (Homo sapiens) (P16473 whole entry, looked up): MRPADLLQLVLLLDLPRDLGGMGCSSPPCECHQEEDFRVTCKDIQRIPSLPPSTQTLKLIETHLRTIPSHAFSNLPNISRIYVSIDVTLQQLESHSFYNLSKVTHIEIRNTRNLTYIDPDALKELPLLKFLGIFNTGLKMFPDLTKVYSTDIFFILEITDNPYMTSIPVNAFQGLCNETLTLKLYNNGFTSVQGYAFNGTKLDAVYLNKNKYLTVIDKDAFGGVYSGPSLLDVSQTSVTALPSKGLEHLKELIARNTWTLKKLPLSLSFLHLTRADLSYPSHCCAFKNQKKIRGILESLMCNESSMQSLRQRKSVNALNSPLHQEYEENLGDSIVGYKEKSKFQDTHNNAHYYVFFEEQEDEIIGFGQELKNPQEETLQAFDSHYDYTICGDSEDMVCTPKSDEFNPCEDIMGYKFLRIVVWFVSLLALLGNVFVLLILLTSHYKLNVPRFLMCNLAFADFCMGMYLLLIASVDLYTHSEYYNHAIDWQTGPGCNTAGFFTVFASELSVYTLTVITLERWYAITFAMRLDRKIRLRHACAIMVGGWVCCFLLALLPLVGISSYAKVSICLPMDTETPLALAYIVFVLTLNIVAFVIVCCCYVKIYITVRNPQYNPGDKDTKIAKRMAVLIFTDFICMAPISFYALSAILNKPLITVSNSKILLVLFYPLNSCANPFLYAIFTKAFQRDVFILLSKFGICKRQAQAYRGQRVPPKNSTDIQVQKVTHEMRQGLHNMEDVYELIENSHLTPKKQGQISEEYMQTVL
Procedure, shortened: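 TSHR-HEK293 cells (800/well) plated 18 h, then compounds with Ro20-1724 and TSH at 1.5 ng/mL final, 30 min at room temperature. cAMP quantified by HTRF (cAMP-d2/anti-cAMP-cryptate, 1 h); 15 concentrations in triplicate.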

[20] = target: Nuclear receptor subfamily 1 group I member 2 (Rattus norvegicus) (UniProt Q9R1A7); experiment: Rat pregnane X receptor (rPXR) activation by small molecules, qHTS assay (AID 1346983); conditions: rPXR luciferase reporter cells, One-Glo luminescence, 24 h; max activation: hits give high values; also: nearly all actives have a fitted effect of over 20% in size
Sequence of Nuclear receptor subfamily 1 group I member 2 (Rattus norvegicus) (Q9R1A7 whole entry, looked up): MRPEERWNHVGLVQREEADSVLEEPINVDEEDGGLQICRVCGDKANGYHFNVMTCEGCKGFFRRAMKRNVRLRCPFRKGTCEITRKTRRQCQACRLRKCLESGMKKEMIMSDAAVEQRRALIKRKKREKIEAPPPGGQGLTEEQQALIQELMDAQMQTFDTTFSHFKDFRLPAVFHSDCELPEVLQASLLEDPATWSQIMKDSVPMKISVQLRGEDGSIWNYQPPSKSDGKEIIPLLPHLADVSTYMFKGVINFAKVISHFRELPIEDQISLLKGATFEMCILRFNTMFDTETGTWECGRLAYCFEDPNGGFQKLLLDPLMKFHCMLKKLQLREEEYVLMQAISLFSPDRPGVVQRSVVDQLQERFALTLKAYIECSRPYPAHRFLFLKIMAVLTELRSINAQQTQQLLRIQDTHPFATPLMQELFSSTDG
Procedure, shortened: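 Cell-based rPXR activation assay: rPXR cells, 2,000 per well, rested 5hr at 37 C, then exposed to compounds in DMSO for 24 hr at 37 C. Luciferase activity read by One-Glo luminescence after 30 min at room temperature.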
% is scaled to controls: 0 for no effect and ±100 for the full control effect.

CCCCCCCCCCCCCCCC(=O)OC
inactive: activation [1] -2.08% [at 19 µM] | cAMP activity change [2] -2.44% [at 18.9 µM] | activity change, negative = cytotoxicity [3] -0.526% [at 19 µM] | activation [4] -3.12% [at 19 µM] | activity change, negative = inhibition [5] 0.526% [at 18.9 µM] | activity change, negative = cytotoxicity [6] 20% [at 18.9 µM] | viability change, negative = cytotoxic [7] 1.68% [at 15.8 µM] | activity change, negative = cytotoxicity [8] -0.944% [at 15.8 µM] | activation [9] 0.447% [at 15.8 µM] | activity, negative = inhibition [10] 0.477% [at 10.5 µM] | activation [11] 1.74% [at 11.8 µM] | activity change, negative = cytotoxicity [12] 0.375% [at 19 µM] | caspase activation [13] 1.29% [at 19 µM] | activity change, negative = cytotoxicity [14] 3.95% [at 19 µM] | caspase-3/7 activation [15] 1.1% [at 19 µM] | activity change, negative = cytotoxicity [16] -1.7% [at 19 µM] | activation [17] 4.26% [at 19 µM]

Cc1cccc(N)n1
inactive: Potency [1] | outcome [2] | Potency [4] | Potency [5] | outcome [6] | Potency [18] | outcome [7] | outcome [8] | outcome [9] | outcome [12] | outcome [13] | outcome [15] | outcome [16] | Potency [17]

Cc1cc(O)c(Cl)cc1C
inactive: Potency [1] | outcome [19] | outcome [3] | Potency [4] | Potency [5] | outcome [6] | Potency [18] | outcome [7] | outcome [8] | outcome [9] | outcome [10] | Potency [11] | outcome [12] | outcome [13] | Potency [14] | outcome [15] | outcome [16] | Potency [17]

O=C1c2ccccc2C(=O)N1CO
inactive: Potency [1] | outcome [19] | outcome [3] | Potency [4] | Potency [5] | outcome [6] | Potency [18] | outcome [7] | outcome [10] | Potency [11] | outcome [12] | outcome [13] | Potency [14] | outcome [15] | outcome [16] | Potency [17]

CC(=O)OC1CCC(C(C)(C)C)CC1 (stereo unspecified)
inactive: Potency [1] | outcome [2] | outcome [3] | Potency [4] | Potency [5] | outcome [6] | Potency [18] | outcome [7] | outcome [8] | outcome [10] | Potency [11] | outcome [12] | Potency [14] | outcome [15] | outcome [16] | Potency [17]

C=COCCCCO
inactive: Potency [1] | outcome [19] | outcome [3] | Potency [4] | outcome [6] | Potency [18] | outcome [7] | outcome [8] | outcome [9] | outcome [10] | Potency [11] | outcome [12] | outcome [13] | Potency [14] | outcome [15] | outcome [16]

Cc1nc2ccc(Cl)cc2[nH]1
active: Potency [14] 17.2 µM | Potency [17] 12.2 µM
inactive: Potency [1] | outcome [2] | outcome [3] | Potency [4] | Potency [5] | outcome [6] | Potency [18] | outcome [7] | outcome [8] | outcome [10] | Potency [11] | outcome [15]

CCCCS
inactive: Potency [1] | outcome [2] | outcome [3] | Potency [4] | Potency [5] | outcome [6] | Potency [18] | outcome [7] | outcome [8] | outcome [9] | outcome [10] | Potency [11] | outcome [12] | outcome [13] | Potency [14] | outcome [15] | outcome [16] | Potency [17]

CCO[Si](CC(C)C)(OCC)OCC
inactive: Potency [1] | outcome [2] | outcome [3] | Potency [4] | outcome [7] | outcome [8] | outcome [9] | outcome [10] | Potency [11] | outcome [12] | outcome [13] | Potency [14] | outcome [15] | outcome [16]
active: Potency [17] 9.69 µM

CC(C)C[P+](C)(CC(C)C)CC(C)C
inactive: Potency [1] | outcome [2] | outcome [3] | Potency [4] | outcome [6] | Potency [18] | outcome [8] | outcome [9] | outcome [10] | Potency [11] | outcome [12] | outcome [13] | Potency [14] | outcome [15] | outcome [16] | Potency [17]

C/C=C(\C)C(=O)OC/C=C(\C)CCC=C(C)C
inactive: Potency [1] | outcome [19] | outcome [3] | Potency [4] | Potency [5] | outcome [6] | Potency [18] | outcome [8] | outcome [12] | outcome [13] | Potency [14] | outcome [15] | outcome [16] | Potency [17]

CCN1CCN(C(=O)N[C@@H](C(=O)N[C@@H]2C(=O)N3C(C(=O)O)=C(CSc4nnnn4C)CS[C@H]23)c2ccc(O)cc2)C(=O)C1=O
inactive: Potency [1] | outcome [2] | outcome [3] | outcome [6] | Potency [18] | outcome [8] | outcome [10] | Potency [11] | outcome [12] | Potency [14] | outcome [15] | outcome [16] | Potency [17] | max activation [20] -3.62%

CN(C)CCc1c[nH]c2ccc(CS(=O)(=O)N3CCCC3)cc12
inactive: Potency [1] | outcome [19] | outcome [3] | Potency [4] | Potency [5] | outcome [6] | Potency [18] | outcome [10] | Potency [11] | outcome [12] | outcome [13] | Potency [14] | outcome [15] | outcome [16] | Potency [17] | max activation [20] -1.76%

CC(C)(C)C(=O)CC(=O)C(C)(C)C
inactive: Potency [1] | outcome [19] | outcome [3] | Potency [4] | Potency [5] | outcome [6] | Potency [18] | outcome [7] | outcome [9] | outcome [10] | Potency [11] | outcome [12] | outcome [13] | Potency [14] | outcome [15] | outcome [16] | Potency [17]

COC(=O)N/N=C/c1c[n+]([O-])c2ccccc2[n+]1[O-]
inactive: Potency [1] | outcome [2] | outcome [3] | Potency [4] | Potency [5] | outcome [6] | outcome [7] | outcome [9] | outcome [10] | outcome [12] | Potency [14] | outcome [15] | outcome [16] | Potency [17] | max activation [20] -1.2%

From PubChem BioAssay (Tox21)
